The panel holds about 79,000 compounds, 15% with a hit somewhere; the sample as a whole holds those more often. A number with no mark means an inactive call. No stated cut-off is given here; in the data, active means growth inhibition above about 70%; inactive means the rest. Where a SMILES comes first, the peptide text is derived from it. The star is where a group is joined. Boc = CC(C)(C)OC(=O)*; OBn = c1ccc(CO*)cc1; Bn = c1ccc(C*)cc1
assay: NCI Yeast Anticancer Drug Screen. Data for the bub3 strain (AID 167); details: S. cerevisiae bub3 mutant strain, at 50.0 µM, hits give high values
Procedure, shortened: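 Whole-cell yeast assay. The mutant strain was incubated with compounds, and growth inhibition was determined by comparison with vehicle-treated cells.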

| SMILES | growth inhibition [%] |
| --- | --- |
| Cc1ccc2ccccc2c1CC(=O)NN | 6.9 |
| Cc1cc2ccccc2c(Br)c1C | -4.35 |
| O=C(c1ccccc1)c1cccnc1 | -45.2 |
| Cc1ccc(S(=O)(=O)CCN2CCOCC2)cc1 | 5.85 |
| COc1cc2nncc(SCc3ccc(Cl)cc3Cl)c2cc1OC | 1.2 |
| COCC(C)OC(=O)c1ccccc1Cl (centres undefined) | 21.1 |
| CCOC(=O)C(Cc1ccc(O)cc1)NC(=O)C(CSC(c1ccccc1)(c1ccccc1)c1ccccc1)NC(c1ccccc1)(c1ccccc1)c1ccccc1 (centres undefined) | -5.05 |
| CSc1cc(C)c(C#N)c(SC)n1 | 0.05 |
| CC(O)COc1ccc(C(C)(C)C)cc1 (centres undefined) | 10.8 |
| CS(=O)(=O)c1ccc(/C=C2/C=Cc3ccccc32)cc1 | 30.2 |
| CC(O)CNC(C)(C)CN (centres undefined) | -18.8 |
| CC(SC(C)C(=O)N/N=C/C=C\c1ccccc1)C(=O)N/N=C\C=C\c1ccccc1 (centres undefined) | 4.05 |
| NC(=O)c1c[n+]([O-])ccc1[N+](=O)[O-] | -14.8 |
| COc1ccc(/C=C2\SC(c3ccc(OC)cc3)N(NC(=O)Cc3ccccc3)C2=O)cc1 (centres undefined) | 1.1 |
| S=c1[nH]nc(-c2ccccc2)n1/N=C\c1ccc(-c2ccc(Cl)cc2)o1 | -2.35 |
| CN(CCC(=O)c1ccc2ccccc2c1)Cc1ccccc1 | 8 |
| COc1ccccc1C(=O)O | -7.35 |
| CC(C)CC(NC(=O)C(CCC(=O)OCc1ccccc1)NC(=O)OC(C)(C)C)C(=O)NC(COCc1ccccc1)C(=O)NC(Cc1ccccc1)C(=O)O (centres undefined) (Boc-E(OBn)LS(Bn)F-OH; configuration not given here) | 13.3 |
| COC1=CC(=O)C(c2cc(O)c(OC)cc2O)=CC1=O | 4.5 |
| COc1ccc(C2N3CCCCC3[C@@H]3c4[nH]c5ccccc5c4CCN23)c(OC)c1 (some centres undefined) | -5.3 |
| OC1CSCCSCCCSCCSC1 | 35.1 |
| CN1C2CC(=O)CC1[C@@H]1OC(c3ccccc3)O[C@H]21 (some centres undefined) | 17.6 |
| CCOC(=O)C1=C(C)OC(=O)CC1C (centres undefined) | -23.6 |
| OCc1ccc2[n+](c1)CCC1c3ccccc3NC21 (centres undefined) | -26.3 |

assay: NCI Yeast Anticancer Drug Screen. Data for the mlh1 rad18 strain (AID 175); details: S. cerevisiae mlh1 rad18 strain growth inhibition; at 50.0 µM; hits give high values
Procedure, shortened: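 Cells of a genetically altered yeast strain, deficient in DNA damage repair, were treated with compound. Their growth was then compared with that of vehicle-treated cultures to give inhibition.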

| SMILES | growth inhibition [%] |
| --- | --- |
| O=[N+]([O-])c1ccccc1N=Nc1c(O)[nH]c2c(Cl)cc(Cl)cc12 | -47.4 |
| CC1=CCC2N=C(c3ccccc3)CC2(C)C1=O (centres undefined) | -16.6 |
| CCN(CC)CCOc1ccc(/C(C#N)=C/c2ccc(OCCN3CCCCC3)cc2)cc1 | 33.5 |
| O=C1c2cc([N+](=O)[O-])ccc2-c2c(Cl)cc(NC(=O)C(F)(F)F)cc21 | -2.55 |
| COc1ccc(C2SCC(=O)N2c2nncs2)cc1F (centres undefined) | 20.2 |
| CC(=O)OCC1OC(OC(C)=O)C(NS(=O)(=O)Cc2ccccc2)C(OC(C)=O)C1OC(C)=O (centres undefined) | 20.4 |
| COc1ccc(/C=C2\C=Cc3ccccc32)cc1OC | 4.75 |
| Cc1ccc(N2C(=O)CS/C2=C(\C#N)c2nc3ccccc3[nH]2)cc1 | -40.2 |
| CCN(CC)/C(C=[N+]=[N-])=N\C(N)=N\S(=O)(=O)c1ccc(OC)cc1 | 13.4 |
| O=C1c2ccccc2C(=O)N1CNc1cccc(NCN2C(=O)c3ccccc3C2=O)c1 | -2.15 |
| CCN(CC)CC(O)c1cccc2cc(Cl)ccc12 (centres undefined) | -14 |
| C=C1C(=O)OC2CCCC(O)C12 (centres undefined) | 1.9 |
| CCSC(SCC)C(SCC)C(OC(=O)c1ccccc1)C(OC(=O)c1ccccc1)C(COC(=O)c1ccccc1)OC(=O)c1ccccc1 (centres undefined) | 33.3 |
| O=C(O)C(CO)Nc1ccccc1 (centres undefined) | 21.7 |
| N#CCCP(=O)(O)CO | -26.7 |
| COc1ccc(O)c(C(=O)O)c1 | 2.15 |
| Cc1ccc2ccccc2c1CC(=O)NN | -8.95 |
| Cc1cc2ccccc2c(Br)c1C | 4.7 |
| O=C(c1ccccc1)c1cccnc1 | -35.4 |
| Cc1ccc(S(=O)(=O)CCN2CCOCC2)cc1 | 2.8 |

| SMILES | growth inhibition [%] |
| --- | --- |
| COc1cc2nncc(SCc3ccc(Cl)cc3Cl)c2cc1OC | 8.25 |
| COCC(C)OC(=O)c1ccccc1Cl (centres undefined) | 24.3 |
| CCOC(=O)C(Cc1ccc(O)cc1)NC(=O)C(CSC(c1ccccc1)(c1ccccc1)c1ccccc1)NC(c1ccccc1)(c1ccccc1)c1ccccc1 (centres undefined) | 9.55 |
| CSc1cc(C)c(C#N)c(SC)n1 | -12.4 |
| CC(O)COc1ccc(C(C)(C)C)cc1 (centres undefined) | 2.6 |
| CS(=O)(=O)c1ccc(/C=C2/C=Cc3ccccc32)cc1 | 14.7 |
| CC(O)CNC(C)(C)CN (centres undefined) | -4 |
| CC(SC(C)C(=O)N/N=C/C=C\c1ccccc1)C(=O)N/N=C\C=C\c1ccccc1 (centres undefined) | 33.7 |
| NC(=O)c1c[n+]([O-])ccc1[N+](=O)[O-] | 18.2 |
| COc1ccc(/C=C2\SC(c3ccc(OC)cc3)N(NC(=O)Cc3ccccc3)C2=O)cc1 (centres undefined) | 1.15 |
| S=c1[nH]nc(-c2ccccc2)n1/N=C\c1ccc(-c2ccc(Cl)cc2)o1 | 5.5 |
| CN(CCC(=O)c1ccc2ccccc2c1)Cc1ccccc1 | 20.7 |
| COc1ccccc1C(=O)O | -5 |
| CC(C)CC(NC(=O)C(CCC(=O)OCc1ccccc1)NC(=O)OC(C)(C)C)C(=O)NC(COCc1ccccc1)C(=O)NC(Cc1ccccc1)C(=O)O (centres undefined) (Boc-E(OBn)LS(Bn)F-OH; configuration not given here) | -10.8 |
| COC1=CC(=O)C(c2cc(O)c(OC)cc2O)=CC1=O | 5.2 |
| COc1ccc(C2N3CCCCC3[C@@H]3c4[nH]c5ccccc5c4CCN23)c(OC)c1 (some centres undefined) | -9.65 |
| OC1CSCCSCCCSCCSC1 | 40.4 |
| CN1C2CC(=O)CC1[C@@H]1OC(c3ccccc3)O[C@H]21 (some centres undefined) | 19.5 |
| CCOC(=O)C1=C(C)OC(=O)CC1C (centres undefined) | 14 |
| OCc1ccc2[n+](c1)CCC1c3ccccc3NC21 (centres undefined) | -6.45 |

— PubChem BioAssay (NCI)
